Experiments:
Assay type in all cases: functional
[1] = biological target: Solute carrier family 2, facilitated glucose transporter member 1 (Homo sapiens) (UniProt P11166); experiment: ST_JUDE_LEISH: Cytotoxicity at 2uM final concentration against transgenic Leishmania Mexicana promastigotes LmGLUT1 that are glucose transport deficient and complemented with the human glucose transporter GLUT1. Activity is measured by DNA content using SYBR green in vitro
[2] = biological target: Hexose transporter 1 (Plasmodium falciparum) (UniProt O97467); experiment: ST_JUDE_LEISH: Cytotoxicity at 2uM final concentration against transgenic Leishmania Mexicana promastigotes LmPfHT that are glucose transport deficient and complemented with the Plasmodium falciparum hexose transporter. Activity is measured by DNA content using SYBR green in vitro
[3] = biological target: Glucose transporter (Leishmania mexicana) (UniProt O61059); experiment: ST_JUDE_LEISH: Cytotoxicity at 2uM final concentration against transgenic Leishmania Mexicana promastigotes LmGT2 that are glucose transport deficient and complemented with the L. Mexicana glucose transporter 2. Activity is measured by DNA content using SYBR green in vitro

Solute carrier family 2, facilitated glucose transporter member 1 (Homo sapiens), sequence (P11166 whole entry): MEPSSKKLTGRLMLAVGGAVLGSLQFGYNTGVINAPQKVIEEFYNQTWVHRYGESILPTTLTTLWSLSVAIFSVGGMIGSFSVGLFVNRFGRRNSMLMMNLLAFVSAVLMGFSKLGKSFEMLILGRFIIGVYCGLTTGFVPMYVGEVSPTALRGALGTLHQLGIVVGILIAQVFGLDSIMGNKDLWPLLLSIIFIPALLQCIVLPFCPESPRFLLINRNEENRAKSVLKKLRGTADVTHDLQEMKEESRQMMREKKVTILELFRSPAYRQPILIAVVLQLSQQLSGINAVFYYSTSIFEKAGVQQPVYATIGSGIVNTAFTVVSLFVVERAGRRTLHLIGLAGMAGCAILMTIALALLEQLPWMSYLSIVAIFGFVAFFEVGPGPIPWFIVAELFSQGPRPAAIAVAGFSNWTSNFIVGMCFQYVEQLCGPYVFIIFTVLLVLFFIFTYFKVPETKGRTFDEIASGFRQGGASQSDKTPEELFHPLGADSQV

Compound | inhibition [1] | inhibition [2] | inhibition [3]
CC[C@H]1CN2CC[C@H]1C[C@H]2[C@H](O)c1cc(/C=C/c2ccccc2)nc2ccc(OC)cc12 | 0.9% | -0.83% | -0.2%
COc1ccccc1CNCC(O)c1cc(C(F)(F)F)ccc1C(F)(F)F (centres undefined) | 0.84% | 0.58% | 1.6%
CCCCCCCSc1ccc(CC(C)NCC(O)c2cccc(Cl)c2)cc1 (centres undefined) | 4.14% | 4.49% | 4.37%
Cc1cc(C)c(CC(C)NCC(O)c2cccc(C(F)(F)F)c2)c(C)c1 (centres undefined) | 2.03% | -0.06% | -1.18%
CC[C@H]1CN2CC[C@@H]1C[C@H]2[C@H](O)c1cc(N2CCC(C)CC2)nc2ccc(OC)cc12 | 7.8% | 9.59% | 5.06%
Cc1c(C)c2c(c(C)c1O)CC[C@@](C)(C(=O)NC1CCC(CN3CCC(c4c[nH]c5ccccc45)CC3)CC1)O2 (some centres undefined) | 6.35% | 5.08% | 3.01%
COc1cc(CC(C)NCC(O)c2cccc(C(F)(F)F)c2)ccc1OCc1ccccc1 (centres undefined) | 4.94% | 4.6% | 3.99%
CC(=O)N(Cc1ccccc1-c1cccc(CNCc2ccc3c(c2)OCO3)c1)C1CCN(Cc2ccccc2)CC1 | 3.8% | 5.58% | 3.79%
COc1cc(CN2CCN(c3ccnc(N(C)C4CCN(C)CC4)n3)CC2)cc(Cl)c1O | 5.87% | 7.29% | 6.73%
Cc1[nH]c2cc(F)ccc2c1C1=CCN(CCCCC2(C)C(=O)Nc3c(F)cccc32)CC1 (centres undefined) | 3.71% | 5.17% | 4.44%
Cc1ccc(C(=O)Nc2ccnc(N(C)C3CCN(Cc4cccc(O)c4)CC3)c2)cn1 | 3.48% | 1.94% | 1.3%
O=C(NCc1ccc(S(=O)(=O)N2CCC(CN3CCC(c4c[nH]c5ccccc45)CC3)CC2)s1)c1ccccc1 | 3.85% | 3.63% | 3.02%
Oc1ccccc1CNCC(O)c1cc(C(F)(F)F)cc(C(F)(F)F)c1 (centres undefined) | 6.65% | 5.51% | 4.91%
CCCCCc1cc(O)c2c3c(c(=O)oc2c1)CN(C)CC3 | 2.93% | 2.18% | 1.87%
CCOC(=O)c1c(C)n(C2CCCCCC2)c2cc(Br)c(O)cc12 | 2.52% | 0.67% | 4.54%
O=C(NC1CCN(CC2(c3ccc(Cl)cc3)CCC2)CC1)c1cc[nH]n1 | 1.71% | -0.69% | -1.02%
O=C(NC1CCC(CN2CCC(c3c[nH]c4ccccc34)CC2)CC1)c1cc(-c2ccc(F)cc2F)ccc1O (centres undefined) | 0.76% | 0.13% | 0.42%
NCc1ccc(-c2ccccc2CN(C(=O)Nc2ccccc2)C2CCN(Cc3ccccc3)CC2)cc1 | 2.32% | 1.83% | -3.48%
CCCCCCCc1cc(O)c2c(c1)OC(C)(C)c1ccncc1-2 | 1.49% | 2.54% | 1.72%
CCCCCCC(C)c1cc(O)c2c(c1)OC(C)(C)c1ccncc1-2 (centres undefined) | 1.12% | 0.89% | -1.19%
OC1(c2ccc(Cl)c(C(F)(F)F)c2)CCN(CCOC2c3ccccc3CSc3ccc(Cl)cc32)CC1 (centres undefined) | 2.52% | 1.04% | 2.27%
O=C(C=Cc1ccc(F)c(Br)c1)N1CCC(CN2CCC(c3c[nH]c4ccccc34)CC2)CC1 | 17.6% | 15.9% | 13.1%
CC[C@H]1CN2CC[C@@H]1C[C@H]2[C@H](O)c1cc(N2CCC(C(N)=O)CC2)nc2ccc(OC)cc12 | 8.84% | 7.92% | 8.43%

Source: ChEMBL document CHEMBL3433997, “St. Jude Leishmania screening dataset” (2016)
